# Data as given in PubChem BioAssay (NCI).
# This is part of a sample that, as a whole, favours compounds with a hit. Of some 79,000 tested, about 15% had one in any assay. Activity calls are given as the source filed them. No stated cut-off is given here; in the data, active means growth inhibition above about 70%; inactive means the rest. Where a SMILES comes first, the peptide text is derived from it. The star is where a group is joined. Cbz = O=C(OCc1ccccc1)*
# Assay: NCI Yeast Anticancer Drug Screen. Data for the sgs1 mgt1 strain (AID 161);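 further: 0% = growth of cultures given vehicle only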
# Details: S. cerevisiae sgs1 mgt1 strain, at 50.0 µM, hits give high values
# How it was run: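 Compounds are added to genetically altered yeast, and growth is compared with cultures given vehicle alone to give percent inhibition.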
row,SMILES,growth inhibition
1,COc1cc(O)c(C(C)=O)c(OC)c1,-10.1% (inactive)
2,Cc1n[nH]c(=O)n1Nc1ccccc1,9.1% (inactive)
3,O=S(=O)(Cc1c(Cl)c(Cl)c(Cl)c(Cl)c1Cl)c1ccc(Cl)cc1,-1.25% (inactive)
4,CCC(=O)C1(CCCN(C)C)c2ccccc2Sc2ccccc21,-8.6% (inactive)
5,O=C1OCCC1(Cc1ccc(Cl)cc1)Cc1ccc(Cl)cc1,-4.7% (inactive)
6,NC(=O)c1ncnc2nc[nH]c12,-9% (inactive)
7,Oc1cc2nc3ccccc3nc2c2ccc(Br)cc12,7.7% (inactive)
8,Cn1ccc(=S)c2ccccc21,9.6% (inactive)
9,Cc1c(-c2ccc3c(c2)OCO3)sc(N)c1C#N,12.2% (inactive)
10,C/C=C(\C)C(=O)N1c2ccccc2CC1c1c(C)[nH]c2ccccc12 (stereo not given),21.2% (inactive)
11,CCCc1ccc(N=Cc2cc(OC)c(OC)c(OC)c2)cc1,13.5% (inactive)
12,O=NN(CCCl)C(=O)Oc1ccc2ccccc2c1,16.1% (inactive)
13,CC(=O)Nc1cccc(OCCOc2ccccc2[N+](=O)[O-])c1,-8.65% (inactive)
14,COC1C(O)CC(OC2CC(OC3CC(O[C@@H]4C(=O)c5c(cc6cc(OC7CC(OC8CC(O)C(O)C(C)O8)C(O)C(C)O7)c(C)c(O)c6c5O)C[C@H]4[C@H](OC)C(=O)[C@@H](O)[C@@H](C)O)OC(C)C3O)OC(C)C2O)OC1C (stereo not given in full),41.7% (inactive)
15,NC(CO)C(O)c1ccc([N+](=O)[O-])cc1 (stereo not given),-3.3% (inactive)
16,Cc1no[n+]([O-])c1NC(=O)OCc1ccccc1,-2.6% (inactive)
17,COC1/C=C/OC2(C)Oc3c(C)c(O)c4c(O)c(c5c(nc(-c6ccco6)n5-c5ccccc5)c4c3C2=O)NC(=O)/C(C)=C\C=C\C(C)C(O)C(C)C(O)C(C)C(OC(C)=O)C1C (stereo not given),-19.8% (inactive)
18,Cc1ccc(C(C)C)nc1,19.1% (inactive)
19,Cc1c2oc3c(C)ccc(C(=O)NCCN4CCN(c5ccccc5)CC4)c3nc-2c(C(=O)NCCN2CCN(c3ccccc3)CC2)c(N)c1=O,-8.5% (inactive)
20,CNC(=O)Nc1ccc(Cl)cc1C(=O)O,-15.7% (inactive)

row,SMILES,growth inhibition
1,O=C(CNC(=O)C(CCC(=O)OCc1ccccc1)NC(=O)OCc1ccccc1)NCC(=O)Oc1ccc([N+](=O)[O-])cc1 (stereo not given),10.3% (inactive)
2,O=C(Nc1ccn(CCI)c(=O)n1)c1ccccc1,10.1% (inactive)
3,CC1(C(=O)O)CCC(C(=O)Nc2ccccc2)C1(C)C (stereo not given),5.05% (inactive)
4,NNc1cc(S(=O)(=O)O)cc(C(=O)O)c1O,31.4% (inactive)
5,CC(=O)O[C@H]1C[C@H]2[C@@H](OC(C)=O)/C=C3\C[C@](C)(C(=O)[C@H](O)C(=C1C)C2(C)C)[C@@H](O)C[C@@H]3OC(=O)[C@H](O)[C@H](c1ccccc1)N(C)C,-8.6% (inactive)
6,COC(=O)COc1cc2c(cc1C(C)c1ccc(O)cc1)OCO2 (stereo not given),99% (active)
7,NC(=O)CO,17.6% (inactive)
8,N=c1c2ccccc2nc2oc3ccc(Cl)cc3n12,-6.25% (inactive)
9,COC(=O)C1CC=CCCC1=O (stereo not given),23.7% (inactive)
10,COc1ccc(-c2cc(=O)c3c(O)cc(O)c(-c4cc(-c5cc(=O)c6c(O)cc(OC)cc6o5)ccc4OC)c3o2)cc1,5.55% (inactive)
11,O=C1ON(c2ccccc2)C(c2cccc(Cl)c2)N1c1ccccc1 (stereo not given),-3.95% (inactive)
12,O=C(O)c1ccc(B(O)O)cc1[N+](=O)[O-],7.35% (inactive)
13,CC(C)C(NC(=O)C(Cc1ccc(O)cc1)NC(=O)OCc1ccccc1)C(=O)O (stereo not drawn) (Cbz-Tyr-Val-OH; configuration not given here),-3.85% (inactive)
14,COc1cccc(-c2nc(-c3cnccn3)n(C3OC(CO)C(O)C3O)n2)c1 (stereo not given),-12.8% (inactive)
15,O=C1C(=Cc2cccnc2)C(=O)c2ccccc21,42.4% (inactive)
16,O=C(Cc1c[nH]c2ccccc12)N/N=C/c1ccccc1[N+](=O)[O-],10.1% (inactive)
17,N=C(N)SCc1cn2ccccc2n1,-62.7% (inactive)
18,CSCCC(NC=O)C(=O)O (stereo not given),7.9% (inactive)
19,O=c1ccc2cc(Cl)ccc2o1,-7.8% (inactive)
20,COC(=O)C12OCC34C(CC(C(C)=O)C(C)(CC(=O)O)C3C(O)C1O)OC(=O)C(OC(=O)/C=C(\C)C(C)C)C24 (stereo not given),0.15% (inactive)
